This passage reports composite z-score and z-score results from PubChem BioAssay.

Assay [1] in a line: anti-His antibody binders, primary screen, artefact control for SMM control protein annotation, biochemical, small-molecule microarray, 635 nm fluorescence (AID 1128).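 Further: score merges feature fluorescence with signal-to-noise for each printed compound spot.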 To be noted: anti-His Alexa647 antibody binding, higher = more signal.
For assay [2], the system named is Human papillomavirus type 1a E7 protein (residues 1-88). Put plainly: HPV1a E7 small-molecule binders, primary screen, biochemical, small-molecule microarray, residues 1-88, 635 nm (AID 1129). Particulars: small-molecule microarray binding, fluorescence 635 nm; higher = more signal.
In assay [3] the target is Focal adhesion kinase 1 (Homo sapiens) (UniProt Q05397). Nature of the assay: small-molecule microarray binders of FAK, primary screen, biochemical, 635/667 nm fluorescence, BSA, DTT (AID 1130).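 Further: composite of spot emission at 667 nm and signal to noise over triplicate slides.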 To be noted: PTK2 binding, 635 nm fluorescence, higher = more signal.
Chain of Focal adhesion kinase 1 (Homo sapiens) (Q05397 whole entry, looked up): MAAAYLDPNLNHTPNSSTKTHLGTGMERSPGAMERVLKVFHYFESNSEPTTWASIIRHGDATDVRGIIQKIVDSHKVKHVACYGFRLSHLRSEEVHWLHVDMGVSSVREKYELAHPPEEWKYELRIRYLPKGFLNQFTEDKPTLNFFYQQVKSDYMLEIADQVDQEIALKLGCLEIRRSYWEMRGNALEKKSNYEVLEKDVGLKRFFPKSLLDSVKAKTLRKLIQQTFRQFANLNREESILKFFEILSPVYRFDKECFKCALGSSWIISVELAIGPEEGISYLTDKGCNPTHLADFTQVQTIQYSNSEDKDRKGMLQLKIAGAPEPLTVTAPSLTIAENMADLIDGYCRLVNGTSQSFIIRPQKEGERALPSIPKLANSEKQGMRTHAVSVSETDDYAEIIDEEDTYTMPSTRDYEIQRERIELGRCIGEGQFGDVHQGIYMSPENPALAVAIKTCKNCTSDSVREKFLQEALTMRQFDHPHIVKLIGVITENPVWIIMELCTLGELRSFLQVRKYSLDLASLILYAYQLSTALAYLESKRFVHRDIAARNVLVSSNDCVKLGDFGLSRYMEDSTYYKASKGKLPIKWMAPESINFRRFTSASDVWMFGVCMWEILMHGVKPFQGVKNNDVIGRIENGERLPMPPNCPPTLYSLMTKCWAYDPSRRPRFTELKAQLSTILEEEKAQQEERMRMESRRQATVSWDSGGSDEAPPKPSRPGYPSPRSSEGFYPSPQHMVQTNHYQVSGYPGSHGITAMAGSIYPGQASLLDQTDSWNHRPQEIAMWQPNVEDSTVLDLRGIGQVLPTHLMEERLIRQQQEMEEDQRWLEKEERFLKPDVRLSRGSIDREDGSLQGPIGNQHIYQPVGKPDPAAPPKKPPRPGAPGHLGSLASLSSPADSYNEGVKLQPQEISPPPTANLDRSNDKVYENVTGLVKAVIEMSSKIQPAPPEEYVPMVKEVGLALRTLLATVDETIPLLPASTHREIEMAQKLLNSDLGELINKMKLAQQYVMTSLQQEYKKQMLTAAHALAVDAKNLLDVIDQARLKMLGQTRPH
In assay [4] the test system is Fibrinogen (Alexa647-labelled). Put plainly: fibrinogen binders on compound microarrays, profiling panel, artefact control for SMM control-protein annotation, biochemical, small-molecule microarray, 635/667 nm fluorescence (AID 1131).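 Further: z-score merges 667 nm fluorescence with per-spot signal-to-noise over triplicate slides.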 Particulars: fibrinogen-A647 binding fluorescence, higher = more signal.
Assay [5] has as its target Follistatin (Homo sapiens) (UniProt P19883). Nature of the assay: follistatin binders on small-molecule microarrays, primary screen, biochemical, small-molecule microarray, 635/667 nm fluorescence (AID 1132). To be noted: FST binding, 635 nm fluorescence, higher = more signal.
Assay [6] deals with Fibroblast growth factor 2 (Homo sapiens) (UniProt P09038). Nature of the assay: FGF2 binders on small-molecule microarrays, primary screen, biochemical, small-molecule microarray, 635/667 nm fluorescence (AID 1133). Particulars: small-molecule microarray binding, FGF2, fluorescence 635/667; higher = more signal.
Chain of Fibroblast growth factor 2 (Homo sapiens) (P09038 whole entry, looked up): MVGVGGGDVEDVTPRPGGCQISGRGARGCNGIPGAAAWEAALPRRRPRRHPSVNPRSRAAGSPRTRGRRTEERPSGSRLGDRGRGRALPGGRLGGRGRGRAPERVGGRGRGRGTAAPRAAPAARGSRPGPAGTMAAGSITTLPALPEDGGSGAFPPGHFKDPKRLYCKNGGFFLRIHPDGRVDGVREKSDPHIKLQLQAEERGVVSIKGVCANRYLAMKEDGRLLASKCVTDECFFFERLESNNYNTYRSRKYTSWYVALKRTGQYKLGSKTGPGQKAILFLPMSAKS
The nature of assay [7]: mitochondrial membrane potential change in A549 cells, profiling panel, cell-based, JC-1 fluorescence, basal, 24 h, 100 nL (AID 1138).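 Further: A549 lung adenocarcinoma cells under basal conditions with no added stimulus; test concentration not given here.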 To be noted: higher = more signal.
Another assay concerns Lefty1. Nature of the assay: Lefty1 binders on small-molecule microarrays, primary screen, biochemical, small-molecule microarray, 635/667 nm fluorescence (AID 1139). To be noted: small-molecule microarray binding, fluorescence 635/667; higher = more signal.
The test system of assay [8] is wheat germ agglutinin (Triticum aestivum), Alexa647-labelled. Nature of the assay: wheat germ agglutinin binders on compound microarrays, profiling panel, artefact control for SMM control-protein annotation, biochemical, small-molecule microarray, 635/667 nm fluorescence (AID 1140).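 Further: score merges 667 nm feature emission with signal to noise over triplicate slides.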 Particulars: WGA-A647 binding, 635 nm fluorescence, higher = more signal.
Assay [9] deals with Luciferin 4-monooxygenase (Photinus pyralis) (UniProt P08659). Nature of the assay: firefly luciferase enzyme inhibitors, primary screen, biochemical, luminescence, purified enzyme, 2006 set (AID 1141).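 Further: cell-free assay with purified firefly luciferase at 100 ng per well in PBS; test concentration not given here.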 Particulars: SteadyGlo luminescence, 30 min, higher = more signal, called active from +8 up or from −8 down.
Chain of Luciferin 4-monooxygenase (Photinus pyralis) (P08659 whole entry, looked up): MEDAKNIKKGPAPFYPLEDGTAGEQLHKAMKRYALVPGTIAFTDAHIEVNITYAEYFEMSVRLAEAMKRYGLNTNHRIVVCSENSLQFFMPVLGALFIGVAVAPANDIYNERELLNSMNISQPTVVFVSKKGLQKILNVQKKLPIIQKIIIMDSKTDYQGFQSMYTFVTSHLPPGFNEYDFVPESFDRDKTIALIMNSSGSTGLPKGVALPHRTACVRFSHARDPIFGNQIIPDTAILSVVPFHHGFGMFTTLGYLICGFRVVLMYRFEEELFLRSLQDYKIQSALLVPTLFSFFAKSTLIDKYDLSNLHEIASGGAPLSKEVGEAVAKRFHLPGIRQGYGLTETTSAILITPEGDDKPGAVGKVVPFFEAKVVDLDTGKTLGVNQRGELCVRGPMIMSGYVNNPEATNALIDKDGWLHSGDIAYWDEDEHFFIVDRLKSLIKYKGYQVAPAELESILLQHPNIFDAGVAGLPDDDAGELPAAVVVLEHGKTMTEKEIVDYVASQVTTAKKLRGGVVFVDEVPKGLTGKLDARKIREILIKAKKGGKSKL

Activity calls are given as the source filed them.

Chain of Follistatin (Homo sapiens) (P19883 whole entry, looked up): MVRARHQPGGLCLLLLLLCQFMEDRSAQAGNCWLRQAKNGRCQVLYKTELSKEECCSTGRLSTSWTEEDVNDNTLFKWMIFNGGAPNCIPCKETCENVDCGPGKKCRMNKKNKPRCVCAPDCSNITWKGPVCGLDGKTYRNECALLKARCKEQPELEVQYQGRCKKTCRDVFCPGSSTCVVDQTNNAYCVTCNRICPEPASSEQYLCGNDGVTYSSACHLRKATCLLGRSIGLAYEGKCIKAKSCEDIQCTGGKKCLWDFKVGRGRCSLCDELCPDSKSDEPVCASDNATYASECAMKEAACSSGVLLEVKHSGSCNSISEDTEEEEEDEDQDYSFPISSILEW

For `C=C(C(=O)CC[C@H](OC(=O)c1ccccc1-c1ccccc1C(=O)O)c1ccc(OCCO)cc1)C(C)C`, the composite z-score in assay [1] is 0.547; in [2] it was 1.16; in assay [3], 0.124; in assay [4] it was 0.981; in assay [5] it was 0.901; in assay [6], 0.726. In addition, the composite z-score in the assay with Lefty1 was 0.64; in [8], 0.189. Besides, the z-score was -0.45 in assay [7] and -1.35 (inactive) in assay [9].

For `COC(=O)[C@@]1(Cc2ccc(F)cc2)[C@H]2c3cc(C(=O)N(C)C)n(Cc4ccsc4Br)c3C[C@H]2CN1C(=O)c1ccccc1`, the composite z-score in assay [1] is 0.77; in [2], 1.12; in assay [3] it was 1.96; in [4], 1.04; in [5] it was -0.161; in assay [6] it was 0.021. The composite z-score with Lefty1 was -0.675; in assay [8], 1.04. Moreover, the figures for the z-score in assay [7] and in [9] were -0.51 and 1.18 (inactive), respectively.

For the molecule `COc1cc2c(cc1O)C(C)N(Cc1sc3ccccc3c1Cl)CC2` (stereo not given), the composite z-score in assay [1] was -0.119; in [2] it was -1.14; in assay [3], -0.439; in [4] it was -2.68; in [5] it was -0.678; in assay [6] it was -1.11. Besides, the results for the composite z-score (with Lefty1; in assay [8]) were -1.44 and 0.358, respectively. Also, the z-score in assay [7] is 0.218; in assay [9], 1.39 (inactive).

Consider `[N-]=[N+]=NCc1ccccc1[C@H]1OC(c2ccc(OCCCO)cc2)=N[C@@]1(Cc1ccccc1N=[N+]=[N-])C(=O)N1CCOCC1`, for which the composite z-score in assay [1] is 0.574; in assay [2], 1.21; in assay [3], 0.993; in assay [4] it was 1.04; in assay [5], 0.526; in assay [6] it was -0.335. For the same molecule, the composite z-score in the assay on Lefty1 worked out at 0.0349; in assay [8], 1.07. In addition, the z-score is 0.704 in assay [7] and -2.44 (inactive) in [9].

Regarding `Cc1ccc(S[C@]2(C(=O)NCc3ccccc3)CC(=O)N(Cc3ccccc3Cl)[C@@H]2c2ccc(CO)cc2)cc1`, the composite z-score in [1] is 1.29; in assay [2], -0.561; in [3] it was -0.0881; in assay [4], -0.919; in assay [5] it was -0.181; in assay [6] it was -0.756. The composite z-score with Lefty1 was -0.423; in [8], -0.3. The z-score in [7] is -0.387; in assay [9] it was 0.718 (inactive).

`O=C1O[C@@H](c2ccccc2)[C@@H](c2ccccc2)N2[C@@H](c3ccc(OCCO)cc3)[C@]3(C(=O)Nc4ccc(C#CC5=CCCCC5)cc43)[C@@H](C(=O)Nc3nc4ccccc4s3)[C@H]12`: the composite z-score in [1] was 0.22; in assay [2], 0.525; in assay [3] it was -0.0302; in [4], 0.99; in [5], 0.593; in assay [6] it was 1.25. The composite z-score in the assay with Lefty1 is 0.547; in assay [8], 0.453. Moreover, the values for the z-score in assay [7] and in assay [9] were -2.31 and -2.64 (inactive), respectively.

In the case of `CO[C@H]1O[C@H](CO)[C@@H](OC(=O)Nc2cccc(F)c2)[C@H](OC(=O)c2cc3ccccc3[nH]2)[C@H]1OC(=O)c1cc2ccccc2[nH]1`, the composite z-score in [1] was -0.371; in assay [2], -0.486; in assay [3], 0.23; in assay [4], 0.836; in assay [5], 0.498; in [6], -0.234. Also, the composite z-score in the assay with Lefty1 was 0.379; in assay [8], 0.513. For the same molecule, the z-score in assay [7] was -0.68; in assay [9] it was -0.635 (inactive).

Regarding `CC(C)N1C(=O)[C@@]2(Cc3ccccc31)c1ccccc1C(=O)N(Cc1ccccc1)[C@H]2c1ccc(CO)cc1`, the composite z-score in assay [1] was 2.84; in [2], -0.299; in assay [3] it was -0.0689; in [4] it was -0.375; in assay [5], 0.848; in [6], 0.203. In addition, the values for the composite z-score (with Lefty1; in [8]) were 0.13 and -0.622, respectively. In addition, the figures for the z-score in assay [7] and in assay [9] were 0.591 and -0.52 (inactive), respectively.

Turning to `COC(=O)[C@@]1(Cc2ccc(F)cc2)[C@H]2c3cc(C(=O)N4CCCC4)n(CCc4c[nH]c5cc(F)ccc45)c3C[C@H]2CN1C(=O)c1ccccc1`, the composite z-score in assay [1] was 1.43; in [2], 1.26; in [3], 1.16; in [4], 0.999; in [5] it was 1.13; in [6] it was 0.296. The results for the composite z-score (in the assay with Lefty1; in assay [8]) were 0.293 and 0.832, respectively. Besides, the figures for the z-score in [7] and in [9] were 0.592 and 2.41 (inactive), respectively.

In the case of `CCCC=C(CCC)[C@@H](NC(=O)c1ccc(C(=O)OC)cc1)c1ccc(C(=O)OC)cc1`, the composite z-score in assay [1] is -0.202; in assay [2], 0.33; in [3] it was 0.723; in assay [4], 0.146; in [5] it was 0.0388; in assay [6], -1.47. Moreover, the composite z-score was -0.799 with Lefty1 and 0.315 in [8]. Further, the z-score in [7] is -0.699; in assay [9] it was 1.3 (inactive).

Turning to `CCCC1(C(=O)OC)C=C2C(=C(C(C)C)C(=O)C2C)CN1` (stereo not given), the composite z-score in [1] is 1.76; in [2], -1.58; in [3], -0.222; in assay [4] it was -0.727; in assay [5], -0.927; in [6] it was -0.434. Moreover, the results for the composite z-score (in the assay with Lefty1; in assay [8]) were -1.1 and -0.116, respectively. The figures for the z-score in assay [7] and in assay [9] were 0.905 and 1.88 (inactive), respectively.

On to `O=C(CS)NCCCCCCNC(=O)[C@H]1C[C@H]2C(=O)NCC(=O)N2[C@H]1c1cccc(OCCO)c1`, for which the composite z-score in assay [1] was found to be 1.64; in assay [2], 0.245; in assay [3], 0.128; in [4] it was 0.65; in assay [5], 1.35; in [6], 1.56. In addition, the composite z-score is 0.47 in the assay on Lefty1 and -0.152 in assay [8]. For the same molecule, the z-score in assay [7] was -0.698; in assay [9], 0.057 (inactive).

`CC(CO)N1C(=O)[C@@H]2[C@H]3C(=O)OCC=C[C@H]3OC23C=CCN(c2ccc4ccccc4c2)C(=O)[C@@H]13` (stereo not given in full): the composite z-score in [1] was -0.786; in assay [2], -1.21; in assay [3], 0.204; in [4], -1.83; in [5], -2.31; in [6] it was -1.55. Further, the composite z-score is -2.07 in the assay on Lefty1 and -0.515 in assay [8]. For the same molecule, the values for the z-score in assay [7] and in assay [9] were 0.599 and -0.0768 (inactive), respectively.

With `CCOC(=O)C[C@H]1[C@H](OC(=O)Cc2ccc3c(c2)OCO3)[C@@H](NC(=O)CC(C)C)c2cc(OCCCO)ccc2N1C(=O)c1ccc2ccccc2n1`, the composite z-score is 0.212 in [1]; 0.832 in assay [2]; 0.325 in assay [3]; 0.973 in assay [4]; 1.32 in assay [5]; 1.28 in assay [6]. Also, the figures for the composite z-score (in the assay with Lefty1; in assay [8]) were 0.424 and 0.249, respectively. The figures for the z-score in assay [7] and in assay [9] were -0.944 and 0.739 (inactive), respectively.

As for `CN(C)C(=O)[C@]1(CCS(=O)(=O)c2ccccc2)N=C(c2ccc(OCCCO)cc2)O[C@@H]1c1ccccc1CN=[N+]=[N-]`, the composite z-score in assay [1] is 2.64; in [2], 1.26; in assay [3] it was 1.08; in [4], 0.994; in assay [5] it was 0.983; in assay [6] it was 1.45. Besides, the composite z-score in the assay with Lefty1 is -0.421; in [8], 0.774. The z-score in [7] was -0.381; in [9] it was -0.345 (inactive).

With `O=C1O[C@H](c2ccccc2)[C@H](c2ccccc2)N2[C@H]1[C@@H](C(=O)N1CCCCCCC1)[C@]1(C(=O)Nc3ccc(C#CCCO)cc31)[C@H]2c1ccc(O)cc1`, the composite z-score was 2.12 in [1]; 1.32 in assay [2]; 4.55 in [3]; 0.967 in [4]; 1.56 in assay [5]; 1.71 in [6]. Moreover, the composite z-score in the assay with Lefty1 was determined as 1.85; in assay [8], 1.68. For the same molecule, the z-score is 0.889 in assay [7] and 0.628 (inactive) in [9].
